Data from PubChem BioAssay (EPA / NIEHS).
Results filed as inconclusive are left out. Active and inactive are the calls of the source. How the source made its calls: active means hit-call score of the fitted dose curve at least 0.9, where 1 is the maximum; inconclusive means response in the unintended direction; inactive means score below 0.9.

Read-out: xenobiotic metabolism (CYP1A1), CYP1A1 (gene 1543)
Assay: CLD_CYP1A1_48hr: CellzDirect (CLD) Gene Expression Assay for xenobiotic metabolism (CYP1A1) at 48 hours (AID 2283705)
Experimental: CLD_48hr is a cell-based, multiplexed-readout assay that uses hepatocyte, a human liver primary cell, with measurements taken at 48 hours after chemical dosing in a 96-well plate.CLD_CYP1A1_48hr is one of 16 assay component(s) measured or calculated from the CLD_48hr assay. It is designed to make measurements of mRNA induction, a form of inducible reporter, as detected with chemiluminescence signals by Quantitative Nuclease Protection Assay (qNPA) technology.Data from the assay component CLD_CYP1A1_48hr was analyzed at the endpoint, CLD_CYP1A1_48hr, in the positive analysis fitting direction relative to DMSO as the negative control and baseline of activity. Using a type of inducible reporter, gain-of-signal activity can be used to understand changes in the reporter gene as they relate to the gene CYP1A1. Furthermore, this assay endpoint can be referred to as a primary readout. To generalize the intended target to other relatable targets, this assay endpoint is annotated to the cyp intended target family, where subfamily is xenobiotic metabolism.
Human hepatocyte cultures were treated daily for two consecutive days with fresh dosing solutions containing appropriate concentrations of the 320 ToxCast chemicals (chemical identities were blinded to CellzDirect and other ToxCast collaborators), vehicle control (0.2% DMSO), and positive control inducers as summarized in Table 1. Due to the large number of treatment groups and chemicals examined, the ToxCast chemicals were divided into two groups (spanning two independent cultures of hepatocytes from separate donor preparations (Hu778: ToxCast plates 1 and 2; Hu776: ToxCast plates 3 and 4). Each preparation of human hepatocyte cultures was treated with respective vehicle control, medium only control, set of six positive controls/reference chemicals for the five hepatic receptor pathways, and a subset of eight of the ToxCast chemicals (indoxacarb, pyrithiobac-sodium, norflurazon, cyhalofop-butyl, methomyl, thiram, acetochlor, and propiconazole). These replicate data, coupled with internal replicates designed within the blinded ToxCast chemical library, provided additional data to evaluate interindividual differences between hepatocyte preparations and their potential impact on chemical profiles.Cell morphology and integrity were evaluated using phase-contrast microscopy as an indicator of hepatocyte cell health (Tyson & Green, 1987). Cultures for each treatment group (i.e., media, vehicle [0.2% DMSO], positive control inducers [multiple concentrations], and the ToxCast chemicals [multiple concentrations]) were observed and cell morphology was assessed relative to vehicle control cultures at each harvest time point (0, 6, 24, or 48 h). […] Images were evaluated at the conclusion of the study to assess changes in cell integrity and account for the effects of chemical exposure on uncharacteristic changes in concentration-dependent gene expression profiles. The results from these determinations of apparent cytotoxicity were annotated (yes/no) alongside the corresponding qNPA data for reference.At the conclusion of each treatment period, hepatocyte cultures (96-well) were washed with 1 volume of HBSS, lysed by addition of 25 ul ArrayPlate lysis buffer (HTG, Tucson, AZ), and 70 ul/well of Denaturation Oil, denatured by incubation at 95C for 10 min, and frozen at approximately -70C until analysis by nuclease protection assay (qNPA) (Roberts et al., 2007). For qNPA analysis, cell lysates were thawed at 50C for approximately 30 min, qNPA probes were added, and samples were incubated at 95C for 10 min to begin the detection process by denaturing the target RNA, dissociating the duplexes and secondary structure hybridization. At the conclusion of the hybridization period, S1 nuclease reagent was added to each sample to digest all nonprotected nucleotides at 50C for 60-90 min. […]

Row | Compound | outcome | AC50
1 | COC(=O)c1ccc(CNS(C)(=O)=O)cc1S(=O)(=O)NC(=O)Nc1nc(OC)cc(OC)n1 | inactive | –
2 | CCOC(=O)C(C)Oc1ccc(Oc2nc3ccc(Cl)cc3o2)cc1 (stereo not drawn) | inactive | –
3 | CCCCC(CC)COC(=O)c1ccccc1C(=O)O (stereo not drawn) | inactive | –
4 | COC(=O)c1c(Cl)nn(C)c1S(=O)(=O)NC(=O)Nc1nc(OC)cc(OC)n1 | inactive | –
5 | CCOC(=O)COc1cc(-n2ncc(C(F)(F)F)c(C)c2=O)c(F)cc1Cl | inactive | –
6 | CCOC(=O)NCCOc1ccc(Oc2ccccc2)cc1 | inactive | –
7 | CCCCC(CC)CN1C(=O)C2C3C=CC(C3)C2C1=O (stereo not drawn) | – | 33.7 µM (active)
8 | COC(=O)c1cccc(C)c1S(=O)(=O)NC(=O)Nc1nc(OCC(F)(F)F)nc(N(C)C)n1 | – | 8.53 µM (active)
9 | O=C(O)C1(C(=O)Nc2ccc(Cl)cc2Cl)CC1 | inactive | –
10 | S=C(S)NCCNC(=S)S.[Mn+2].[S-]C([S-])=NCCN=C([S-])[S-].[Zn+2] | – | 0.252 µM (active)
11 | COC(=O)c1ccccc1C(=O)O | inactive | –
12 | CCNc1nc(N)nc(Cl)n1 | inactive | –
13 | CN(C)C(=O)Nc1ccc(Cl)c(Cl)c1 | – | 12.4 µM (active)
14 | CC(C)(c1ccc(O)cc1)c1ccc(O)cc1 | inactive | –
15 | N#CSCSc1nc2ccccc2s1 | – | 7.52 µM (active)
16 | S=C([S-])NCCNC(=S)[S-].[Mn+2] | – | 3.58 µM (active)
17 | CC(C)(C)[C@@H](O)[C@@H](Cc1ccc(Cl)cc1)n1cncn1 | – | 3.97 µM (active)
18 | COC(=O)CSc1cc(N=c2sc(=O)n3n2CCCC3)c(F)cc1Cl | inactive | –
19 | COC(=O)c1ccc(I)cc1S(=O)(=O)NC(=O)Nc1nc(C)nc(OC)n1 | – | 20 µM (active)

Row | Compound | outcome | AC50
20 | Cc1nn(C)c(Oc2ccccc2)c1C=NOCc1ccc(C(=O)OC(C)(C)C)cc1 | inactive | –
21 | c1ccc(Nc2ccccc2)cc1 | inactive | –
22 | CCC(O)=C1C(=O)CC(C(=O)O)CC1=O (stereo not drawn) | inactive | –
23 | CCCCOCCOCCOCc1cc2c(cc1CCC)OCO2 | – | 12 µM (active)
24 | CSC(=O)c1cccc2nnsc12 | inactive | –
25 | CCCOC(=O)NCCCN(C)C | inactive | –
26 | CCCCOC(=O)[C@@H](C)Oc1ccc(Oc2ccc(C(F)(F)F)cn2)cc1 | inactive | –
27 | CC1(C)C(C=C(Cl)Cl)C1C(=O)OCc1cccc(Oc2ccccc2)c1 (stereo not drawn) | inactive | –
28 | COC(=O)c1ccccc1S(=O)(=O)NC(=O)Nc1nc(OC(F)F)cc(OC(F)F)n1 | inactive | –
29 | c1ccc2[nH]c(-c3cscn3)nc2c1 | – | 0.781 µM (active)
30 | OB(O)O | inactive | –
31 | CCN(Cc1c(F)cccc1Cl)c1c([N+](=O)[O-])cc(C(F)(F)F)cc1[N+](=O)[O-] | – | 1.22 µM (active)
32 | CCCCCOC(=O)COc1cc(N2C(=O)C3=C(CCCC3)C2=O)c(F)cc1Cl | inactive | –
33 | CCOC(=O)[C@H](C)Oc1ccc(Oc2nc3ccc(Cl)cc3o2)cc1 | inactive | –
34 | COCCO | inactive | –
35 | CCCN(CCC)c1c([N+](=O)[O-])cc(C(F)(F)F)c(N)c1[N+](=O)[O-] | – | 5.19 µM (active)
36 | C=CCOC(Cn1ccnc1)c1ccc(Cl)cc1Cl (stereo not drawn) | – | 3.84 µM (active)
37 | O=C(Nc1ccc([N+](=O)[O-])cc1Cl)c1cc(Cl)ccc1O | – | 3.55 µM (active)
38 | CCC(C)OC(=O)N1CCCCC1CCO (stereo not drawn) | inactive | –
